Assay results from PubChem BioAssay (Tox21).
Values joined by “and” are separate entries in the source; they are usually repeats but may differ in a detail not shown here. Equal entries are not always repeated. Records with an inconclusive call do not appear. Active and inactive are the calls of the source. The call rests on the fitted dose curve; in most records, active means well fitted curve in the direction sought with a large enough effect in the repeat runs; inconclusive means weak or mixed curves; inactive means no such curve, though single readings can be large; an effect the other way counts as inactive or inconclusive.

Columns and labels:
[1] = Caspase-3/7 induction in HepG2 cells by small molecules, qHTS assay (AID 1346978); further: nearly all actives have a fitted effect of over 15% in size
Method in brief: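 Wild-type HepG2 cells (2,000/well) were settled 5 h at 37 C, 5% CO2, then exposed to compounds in DMSO for 17 h. Caspase-3/7 activity was read by luminescence 30 min after adding Caspase-Glo 3/7 reagent at room temperature.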

[2] = Caspase-3/7 induction in CHO-K1 cells by small molecules, qHTS cell viability counter screen (AID 1346979); further: nearly all actives have a fitted effect of over 35% in size; further: potency means the concentration at half of the fitted maximal effect
Method in brief: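 CHO-K1 wt, 1,500 cells/well; 5hr pre-incubation 37C/5% CO2; compound pin transfer (DMSO); 16hr exposure; CellTiter-Fluor added, 1hr, fluorescence read.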

[3] = Caspase-3/7 induction in CHO-K1 cells by small molecules, qHTS assay (AID 1346980); further: nearly all actives have a fitted effect of over 15% in size
Method in brief: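 Wild-type cells were seeded at 1,500 per well and settled 5 hr at 37 C, 5% CO2, then exposed to DMSO-dissolved compounds for 17 hr. Caspase-Glo 3/7 reagent was added, and luminescence was read after 30min at room temperature.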

[4] = target: Nuclear receptor subfamily 1 group I member 2 (Homo sapiens) (UniProt O75469); assay: Human pregnane X receptor (PXR) small molecule agonists, qHTS assay (AID 1346982); further: nearly all actives have a fitted effect of over 35% in size; further: potency means the concentration at half of the fitted maximal effect
Nuclear receptor subfamily 1 group I member 2 (Homo sapiens), sequence (O75469 whole entry, looked up): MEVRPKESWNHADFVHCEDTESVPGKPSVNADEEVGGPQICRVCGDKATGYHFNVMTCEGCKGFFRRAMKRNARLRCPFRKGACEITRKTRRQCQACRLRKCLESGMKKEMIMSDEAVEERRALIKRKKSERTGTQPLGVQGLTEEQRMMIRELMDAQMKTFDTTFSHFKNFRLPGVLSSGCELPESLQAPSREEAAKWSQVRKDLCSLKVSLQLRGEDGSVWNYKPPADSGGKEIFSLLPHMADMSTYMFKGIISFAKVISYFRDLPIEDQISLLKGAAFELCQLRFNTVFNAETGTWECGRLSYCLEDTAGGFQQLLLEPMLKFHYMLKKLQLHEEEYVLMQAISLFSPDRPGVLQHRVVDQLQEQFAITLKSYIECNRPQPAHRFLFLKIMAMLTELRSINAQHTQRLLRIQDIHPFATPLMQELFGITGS
Method in brief: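 HepG2 PXR-Luc reporter line, 5% charcoal-stripped FBS; 5 hr pre-incubation, compound (DMSO) 24 hr at 37 C/5% CO2; ONE-Glo 30 min RT; luminescence read-out.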

[5] = target: Cytochrome P450 2D6 (Homo sapiens) (UniProt P10635); assay: Cytochrome P450 Family 2 Subfamily D Member 6 (CYP2D6) small molecule antagonists: luciferase reporter qHTS assay (AID 1671196); further: nearly all actives have a fitted effect of over 50% in size; further: potency means the concentration at half of the fitted maximal effect
Cytochrome P450 2D6 (Homo sapiens), sequence (P10635 whole entry, looked up): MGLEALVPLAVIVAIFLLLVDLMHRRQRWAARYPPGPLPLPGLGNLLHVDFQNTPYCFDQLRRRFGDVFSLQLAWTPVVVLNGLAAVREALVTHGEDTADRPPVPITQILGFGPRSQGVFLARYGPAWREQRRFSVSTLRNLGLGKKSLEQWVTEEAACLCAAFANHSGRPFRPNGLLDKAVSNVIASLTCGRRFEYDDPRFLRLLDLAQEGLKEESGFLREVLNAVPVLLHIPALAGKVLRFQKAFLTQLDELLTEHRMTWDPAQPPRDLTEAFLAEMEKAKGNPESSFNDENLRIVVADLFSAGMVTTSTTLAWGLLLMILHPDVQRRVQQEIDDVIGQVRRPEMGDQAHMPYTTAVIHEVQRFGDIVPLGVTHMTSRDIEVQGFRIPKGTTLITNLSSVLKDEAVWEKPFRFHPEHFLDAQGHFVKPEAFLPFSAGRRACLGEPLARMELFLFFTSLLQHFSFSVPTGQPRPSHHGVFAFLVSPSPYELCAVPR
Method in brief: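 Luminogenic proluciferin substrate, CYP2D6 enzyme; 10 min RT preincubation with compound, NADPH regeneration system added, 1 h RT. Stop/detection reagent, 20 min RT, luminescence read (RLU). Signal proportional to CYP activity.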

[6] = target: Cytochrome P450 2C19 (Homo sapiens) (UniProt P33261); assay: Cytochrome P450 Family 2 Subfamily C Member 19 (CYP2C19) small molecule antagonists: luciferase reporter qHTS assay (AID 1671197); further: nearly all actives have a fitted effect of over 65% in size; further: potency means the concentration at half of the fitted maximal effect
Cytochrome P450 2C19 (Homo sapiens), sequence (P33261 whole entry, looked up): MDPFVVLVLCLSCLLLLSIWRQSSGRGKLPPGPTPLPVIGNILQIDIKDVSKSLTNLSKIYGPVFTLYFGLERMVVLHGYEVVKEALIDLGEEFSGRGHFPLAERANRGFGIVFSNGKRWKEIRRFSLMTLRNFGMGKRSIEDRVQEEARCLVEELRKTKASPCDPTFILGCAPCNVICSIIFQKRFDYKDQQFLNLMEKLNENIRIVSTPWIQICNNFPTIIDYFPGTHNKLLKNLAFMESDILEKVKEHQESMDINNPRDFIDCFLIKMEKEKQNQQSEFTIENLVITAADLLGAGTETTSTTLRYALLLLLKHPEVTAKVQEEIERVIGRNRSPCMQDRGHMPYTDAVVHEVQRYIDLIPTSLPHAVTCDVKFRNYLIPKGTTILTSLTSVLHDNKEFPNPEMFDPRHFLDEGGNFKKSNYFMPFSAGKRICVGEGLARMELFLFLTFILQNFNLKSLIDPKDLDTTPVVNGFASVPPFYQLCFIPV
Method in brief: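 Quantitative high-throughput screen of the Tox21 library using CYP2C19 with proluciferin substrate. Reaction: NADPH regeneration, 37C, 1 h, after 10 min compound preincubation at room temperature. Readout: luminescence.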

[7] = target: Cytochrome P450 2C9 (Homo sapiens) (UniProt P11712); assay: Cytochrome P450 Family 2 Subfamily C Member 9 (CYP2C9) small molecule antagonists: luciferase reporter qHTS assay (AID 1671198); further: nearly all actives have a fitted effect of over 50% in size; further: potency means the concentration at half of the fitted maximal effect
Cytochrome P450 2C9 (Homo sapiens), sequence (P11712 whole entry, looked up): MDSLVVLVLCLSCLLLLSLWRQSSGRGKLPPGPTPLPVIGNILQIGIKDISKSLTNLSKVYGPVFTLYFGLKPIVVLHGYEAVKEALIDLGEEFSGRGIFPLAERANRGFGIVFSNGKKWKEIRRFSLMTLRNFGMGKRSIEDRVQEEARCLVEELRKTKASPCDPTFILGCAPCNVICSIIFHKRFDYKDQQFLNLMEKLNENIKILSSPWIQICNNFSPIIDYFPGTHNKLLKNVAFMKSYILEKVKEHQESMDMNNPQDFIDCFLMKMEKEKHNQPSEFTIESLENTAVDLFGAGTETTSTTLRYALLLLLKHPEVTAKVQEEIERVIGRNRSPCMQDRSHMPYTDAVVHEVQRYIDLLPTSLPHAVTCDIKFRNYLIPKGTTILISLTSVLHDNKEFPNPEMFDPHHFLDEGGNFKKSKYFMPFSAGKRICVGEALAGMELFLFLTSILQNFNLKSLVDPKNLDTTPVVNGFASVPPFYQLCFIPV
Method in brief: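 CYP2C9 activity was measured with a P450-Glo proluciferin substrate. Enzyme–substrate mix was held with compound for 10 min at room temperature, then NADPH regeneration solution was added for 1 h at 37C. Luciferin product was read as luminescence.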

[8] = target: Cytochrome P450 1A2 (Homo sapiens) (UniProt P05177); assay: Cytochrome P450 Family 1 Subfamily A Member 2 (CYP1A2) small molecule antagonists: luciferase reporter qHTS assay (AID 1671199); further: nearly all actives have a fitted effect of over 50% in size; further: potency means the concentration at half of the fitted maximal effect
Cytochrome P450 1A2 (Homo sapiens), sequence (P05177 whole entry, looked up): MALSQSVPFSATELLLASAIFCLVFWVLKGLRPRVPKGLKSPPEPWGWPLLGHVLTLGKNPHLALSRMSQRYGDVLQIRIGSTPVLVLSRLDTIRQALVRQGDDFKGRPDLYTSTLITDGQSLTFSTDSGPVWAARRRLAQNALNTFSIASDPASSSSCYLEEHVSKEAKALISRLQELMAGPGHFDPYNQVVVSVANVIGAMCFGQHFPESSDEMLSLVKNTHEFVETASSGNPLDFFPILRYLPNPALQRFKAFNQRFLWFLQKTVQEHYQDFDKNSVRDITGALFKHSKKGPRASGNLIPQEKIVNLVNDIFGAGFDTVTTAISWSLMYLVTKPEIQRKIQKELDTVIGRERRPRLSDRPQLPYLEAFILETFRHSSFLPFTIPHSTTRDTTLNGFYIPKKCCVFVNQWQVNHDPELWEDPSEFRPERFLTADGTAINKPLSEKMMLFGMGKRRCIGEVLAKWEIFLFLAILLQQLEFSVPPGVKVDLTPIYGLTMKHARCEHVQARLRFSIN
Method in brief: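 Luminescence readout (relative luminescence units) after luciferin detection reagent, 20 min RT. Preceded by 1 h room-temperature CYP1A2 reaction with NADPH regeneration solution following 10 min compound preincubation with enzyme and proluciferin substrate. Furafylline positive control.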

[9] = target: Voltage-gated inwardly rectifying potassium channel KCNH2 (Homo sapiens) (UniProt Q12809); assay: Human Ether-a-go-go-Related Gene (hERG) channel small molecule antagonists: fluorescence cell-based qHTS assay (AID 1671200);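 further: hERG-expressing U2OS cells given a thallium stimulus after FluxOR II dye loading; series mostly up to about 77 µM; nearly all actives have a fitted effect of over 50% in size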
Voltage-gated inwardly rectifying potassium channel KCNH2 (Homo sapiens), sequence (Q12809 whole entry, looked up): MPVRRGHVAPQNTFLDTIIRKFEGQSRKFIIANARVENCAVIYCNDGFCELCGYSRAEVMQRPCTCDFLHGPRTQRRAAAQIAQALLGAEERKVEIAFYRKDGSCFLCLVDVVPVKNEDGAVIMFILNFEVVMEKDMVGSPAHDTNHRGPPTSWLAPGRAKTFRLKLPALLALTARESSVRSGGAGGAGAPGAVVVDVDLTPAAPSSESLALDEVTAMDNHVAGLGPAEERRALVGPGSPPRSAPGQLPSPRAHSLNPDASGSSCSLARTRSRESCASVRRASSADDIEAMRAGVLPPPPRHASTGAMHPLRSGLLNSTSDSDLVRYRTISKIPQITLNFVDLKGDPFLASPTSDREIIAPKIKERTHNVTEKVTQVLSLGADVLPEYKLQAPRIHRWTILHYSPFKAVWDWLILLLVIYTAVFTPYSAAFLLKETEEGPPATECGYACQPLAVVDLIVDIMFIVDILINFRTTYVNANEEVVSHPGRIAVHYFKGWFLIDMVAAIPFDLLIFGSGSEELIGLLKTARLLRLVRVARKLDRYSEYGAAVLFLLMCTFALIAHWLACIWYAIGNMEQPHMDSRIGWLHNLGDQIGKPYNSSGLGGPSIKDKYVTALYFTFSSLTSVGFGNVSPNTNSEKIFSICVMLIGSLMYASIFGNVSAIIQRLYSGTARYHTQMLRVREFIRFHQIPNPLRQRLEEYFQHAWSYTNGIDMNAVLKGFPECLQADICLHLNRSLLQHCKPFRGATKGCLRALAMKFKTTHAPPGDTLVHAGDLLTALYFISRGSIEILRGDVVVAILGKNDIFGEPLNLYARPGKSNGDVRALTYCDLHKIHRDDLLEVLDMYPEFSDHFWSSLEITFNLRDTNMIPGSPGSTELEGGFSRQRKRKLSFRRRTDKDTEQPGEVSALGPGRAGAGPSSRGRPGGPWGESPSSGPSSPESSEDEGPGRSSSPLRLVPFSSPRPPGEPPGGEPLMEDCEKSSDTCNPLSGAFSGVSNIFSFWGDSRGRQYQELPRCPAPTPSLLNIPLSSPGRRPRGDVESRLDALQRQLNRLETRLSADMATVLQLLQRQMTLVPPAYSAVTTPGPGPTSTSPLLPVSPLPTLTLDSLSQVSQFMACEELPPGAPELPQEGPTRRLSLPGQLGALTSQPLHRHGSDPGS
Method in brief: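 Read-out: thallium influx as a surrogate for potassium, tracked as fluorescence (480 nm ex/540 nm em) every second for 2 min after Stimulus Buffer addition in dye-loaded hERG-U2OS cells.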

[10] = target: Cytochrome P450 3A4 (Homo sapiens) (UniProt P08684); assay: Cytochrome P450 Family 3 Subfamily A Member 4 (CYP3A4) small molecule antagonists: luciferase reporter qHTS assay (AID 1671201); further: nearly all actives have a fitted effect of over 50% in size; further: potency means the concentration at half of the fitted maximal effect
Cytochrome P450 3A4 (Homo sapiens), sequence (P08684 whole entry, looked up): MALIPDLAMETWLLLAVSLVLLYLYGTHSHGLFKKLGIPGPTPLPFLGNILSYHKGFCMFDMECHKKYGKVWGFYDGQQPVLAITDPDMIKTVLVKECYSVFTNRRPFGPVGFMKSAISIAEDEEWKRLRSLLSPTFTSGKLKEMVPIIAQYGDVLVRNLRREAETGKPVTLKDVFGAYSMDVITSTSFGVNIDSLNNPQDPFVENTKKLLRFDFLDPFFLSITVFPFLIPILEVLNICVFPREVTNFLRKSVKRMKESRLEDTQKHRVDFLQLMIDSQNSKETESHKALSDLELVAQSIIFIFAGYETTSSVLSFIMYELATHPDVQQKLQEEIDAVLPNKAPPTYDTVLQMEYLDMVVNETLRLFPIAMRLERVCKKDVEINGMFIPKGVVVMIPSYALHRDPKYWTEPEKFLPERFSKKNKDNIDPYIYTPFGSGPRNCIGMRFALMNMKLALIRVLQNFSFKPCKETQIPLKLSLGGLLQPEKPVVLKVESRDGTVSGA
Method in brief: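 Luminescent readout (RLU) proportional to CYP3A4 activity, from luciferin generated off a proluciferin substrate. Enzyme–substrate mix plus compound 10 min at room temp, NADPH regeneration 1 h, detection reagent 20 min.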

[11] = target: Nuclear receptor subfamily 1 group I member 2 (Rattus norvegicus) (UniProt Q9R1A7); assay: Rat pregnane X receptor (rPXR) activation by small molecules, qHTS assay (AID 1346983); conditions: rPXR luciferase reporter cells, One-Glo luminescence, 24 h; active compounds read high; further: nearly all actives have a fitted effect of over 20% in size
Nuclear receptor subfamily 1 group I member 2 (Rattus norvegicus), sequence (Q9R1A7 whole entry, looked up): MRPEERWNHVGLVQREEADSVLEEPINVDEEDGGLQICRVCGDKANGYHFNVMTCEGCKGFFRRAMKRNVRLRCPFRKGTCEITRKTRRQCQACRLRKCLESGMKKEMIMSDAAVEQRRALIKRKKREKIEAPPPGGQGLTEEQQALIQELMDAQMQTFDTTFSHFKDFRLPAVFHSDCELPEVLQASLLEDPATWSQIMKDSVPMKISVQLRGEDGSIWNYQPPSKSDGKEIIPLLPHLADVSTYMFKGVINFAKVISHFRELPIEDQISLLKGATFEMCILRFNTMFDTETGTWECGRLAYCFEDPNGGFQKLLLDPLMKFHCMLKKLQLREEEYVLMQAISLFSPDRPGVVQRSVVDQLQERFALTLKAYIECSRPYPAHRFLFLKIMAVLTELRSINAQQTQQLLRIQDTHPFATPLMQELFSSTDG
Method in brief: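 Cell-based rPXR luciferase reporter assay, 2,000 cells per well, rested 5hr at 37 C before compound addition in DMSO, then 24 hr at 37 C. One-Glo reagent was added and luminescence read after 30 min at room temperature.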

[12] = target: Nuclear receptor subfamily 1 group I member 2 (Homo sapiens) (UniProt O75469); assay: CYP3A4 induction through human pregnane X receptor (PXR) by small molecules, qHTS assay (AID 1346984); further: nearly all actives have a fitted effect of over 40% in size
Method in brief: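 HepG2-derived DPX-2 line carrying PXR plus a CYP3A4-promoter luciferase reporter; cells plated 5 hr, compound-exposed 24 hr at 37C. CYP3A4 activity probed with 3uM (final) Luciferin-IPA for 3hr, then luciferase read after One-Glo.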

[13] = target: Nuclear receptor subfamily 1 group I member 2 (Homo sapiens) (UniProt O75469); assay: Human pregnane X receptor (PXR) activation by small molecules, qHTS assay (AID 1346985); further: nearly all actives have a fitted effect of over 40% in size
Method in brief: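 DPX-2 cells (HepG2 co-transfected with a PXR response element and a CYP3A4-promoter luciferase construct) were seeded at 2,000 per well, rested 5 hr at 37C, then exposed to DMSO-dissolved compounds for 24 hr. Activation was read as luciferase luminescence.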

[14] = Caspase-3/7 induction in HepG2 cells by small molecules, qHTS cell viability counter screen (AID 1346981); further: series mostly up to about 92 µM; nearly all actives have a fitted effect of over 30% in size
Method in brief: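 Fluorescence read-out of live-cell protease activity (CellTiter-Fluor) after 1 hr with reagent. This was measured in the same wells as the caspase-3/7 luminescence, on HepG2 cells exposed to DMSO-dissolved compounds for 16 hr at 37 C.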
On the % scale 0 is the no-effect control and ±100 the full control effect.

O=c1cc(CO)occ1O
inactive: Potency [1] | Potency [2] | outcome [3] | Potency [4] | Potency [5] | Potency [6] | Potency [7] | Potency [8] | Potency [9] | Potency [10]

O=C1OC(=O)C2CCCCC12 (stereo unspecified)
inactive: Potency [1] | Potency [2] | outcome [3] | Potency [5] | Potency [6] | Potency [7] | Potency [8] | Potency [9] | Potency [10]

Cn1cc(S(C)=O)c(=O)c2ccc(F)cc21 (stereo unspecified)
inactive: Potency [1] | Potency [2] | outcome [3] | Potency [5] | Potency [6] | Potency [7] | Potency [8] | Potency [9] | Potency [10]

CCCCCCCCCCCCCCCCC
active: Potency [8] 12.6 µM
inactive: Potency [1] | Potency [2] | outcome [3] | Potency [4] | Potency [5] | Potency [6] | Potency [7] | Potency [9] | Potency [10]

Cc1cccc(C)c1NC(=O)C(C)N (stereo unspecified)
inactive: Potency [1] | Potency [2] | outcome [3] | max activation [11] -0.615% | Potency [12] | Potency [13] | Potency [5] | Potency [6] | Potency [7] | Potency [8] | Potency [9] | Potency [10]

CCN(CC)CCNC(=O)c1cc(S(C)(=O)=O)ccc1OC
inactive: Potency [1] | outcome [3] | Potency [14] | max activation [11] -2.45% | Potency [12] | Potency [13] | Potency [6] | Potency [7] | Potency [8] | Potency [9] | Potency [10]
active: Potency [5] 12.3 µM

CC(C)=CCCC(C)CC(=O)O (stereo unspecified)
inactive: Potency [1] | outcome [3] | Potency [4] | Potency [5] | Potency [9] | Potency [10]
active: Potency [6] 35.6 µM | Potency [7] 63.3 µM

CCCCCCCCCCCCN(CCCCCCCCCCCC)CCCCCCCCCCCC
inactive: Potency [1] | outcome [3] | Potency [14] | Potency [4] | Potency [5] | Potency [6] | Potency [7] | Potency [9] | Potency [10]

Nc1ccccc1S(=O)(=O)O
inactive: Potency [1] | Potency [2] | outcome [3] | Potency [5] | Potency [6] | Potency [8] | Potency [9] | Potency [10]

CC(=O)Nc1c(I)cc(I)c(C(=O)O)c1I
inactive: Potency [1] | Potency [2] | outcome [3] | max activation [11] -2.53% | Potency [12] | Potency [13] | Potency [9] | Potency [10]
active: Potency [5] 27.5 µM | Potency [8] 24.5 µM

COC(C)(C)CCCC(C)CC=O (stereo unspecified)
inactive: Potency [1] | outcome [3] | Potency [14] | Potency [4] | Potency [5] | Potency [6] | Potency [8] | Potency [9] | Potency [10]

CN(C(=O)c1c(O)c2ccccc2n(C)c1=O)c1ccccc1
inactive: Potency [1] | Potency [2] | outcome [3] | max activation [11] -3.59% | Potency [5] | Potency [6] | Potency [8] | Potency [9] | Potency [10]

CCOC(C)(C)C
inactive: Potency [1] | Potency [2] | outcome [3] | Potency [4] | Potency [5] | Potency [6] | Potency [7] | Potency [8] | Potency [9] | Potency [10]

CC(=O)CC(C)C
inactive: Potency [1] | Potency [2] | outcome [3] | Potency [4] | Potency [5] | Potency [6] | Potency [7] | Potency [9] | Potency [10]

O=C1CCCCCCCCCCCN1
active: Potency [8] 70.9 µM | Potency [10] 3.55 µM and 7.96 µM
inactive: Potency [1] | Potency [2] | outcome [3] | Potency [5] | Potency [9]

CC(=O)OCC(=O)[C@@]1(O)CCC2C3CCC4=CC(=O)CC[C@]4(C)C3[C@@H](O)C[C@@]21C (stereo partly specified)
inactive: Potency [1] | Potency [2] | outcome [3] | Potency [4] | Potency [6] | Potency [8] | Potency [9] | Potency [10]

NC(=O)COCCN1CCN(C(c2ccccc2)c2ccc(Cl)cc2)CC1 (stereo unspecified)
inactive: Potency [1] | Potency [2] | outcome [3] | Potency [4] | Potency [5] | Potency [6] | Potency [7] | Potency [8] | Potency [10]

COCCc1ccc(OCC(O)CNC(C)C)cc1 (stereo unspecified)
inactive: Potency [1] | Potency [2] | outcome [3] | max activation [11] -0.133% | Potency [9]

CCCCNC(=O)NCCCC
active: Potency [6] 39.9 µM | Potency [8] 35.6 µM
inactive: Potency [1] | Potency [14] | Potency [5] | Potency [9] | Potency [10]

CCn1ccnc1CC1COc2ccccc2O1 (stereo unspecified)
active: Potency [4] 26.6 µM | Potency [5] 0.776 µM | Potency [6] 4.9 µM
inactive: Potency [1] | Potency [2] | outcome [3] | Potency [7] | Potency [9] | Potency [10]

N#Cc1ccc(C2CCCc3cncn32)cc1 (stereo unspecified)
active: Potency [5] 12.7 µM | Potency [6] 12.7 µM
inactive: Potency [1] | Potency [2] | outcome [3] | Potency [8] | Potency [9]

NS(=O)(=O)c1cc(C(=O)NN2C[C@H]3[C@H]4CCC(C4)[C@H]3C2)ccc1Cl
inactive: Potency [1] | outcome [3] | Potency [14] | Potency [4] | Potency [5] | Potency [6] | Potency [7] | Potency [8] | Potency [9]

CCC=O
inactive: Potency [1] | Potency [2] | outcome [3] | Potency [4] | Potency [5] | Potency [6] | Potency [7] | Potency [9] | Potency [10]

Oc1ccc(C2CNCCc3c2cc(O)c(O)c3Cl)cc1 (stereo unspecified)
inactive: Potency [1] | Potency [2] | outcome [3] | Potency [4] | Potency [8] | Potency [9] | Potency [10]

CC(C)(C)c1ccc(O)c(O)c1
active: Potency [2] 63.2 µM and 57.7 µM | Potency [4] 63.2 µM and 27.3 µM | Potency [5] 23.8 µM | Potency [7] 61.5 µM | Potency [8] 41.1 µM
inactive: Potency [1] | outcome [3] | Potency [6] | Potency [9] | Potency [10]

C[N+](C)(C)CC(O)CC(=O)[O-] (stereo unspecified)
inactive: Potency [1] | Potency [2] | outcome [3] | max activation [11] 7.16% | Potency [6] | Potency [7] | Potency [8] | Potency [9] | Potency [10]

O=C(O)COc1nn(Cc2ccccc2)c2ccccc12
inactive: Potency [1] | outcome [3] | Potency [4] | max activation [11] -0.954% | Potency [12] | Potency [13] | Potency [5] | Potency [6] | Potency [8] | Potency [9] | Potency [10]
